Measurements reported in the supplement of paper PMC10338343.
± gives the standard deviation.

Each sequence was assayed on MILI (PIWIL2) piRISC loaded with L1MC piRNA (26 nt) (assay: pre-steady-state target cleavage rate (min^-1); guide: L1MC piRNA 5'p-UAACUAAAUACUAUGCAAGCUGUAGG; MIWI and MILI are mouse PIWI proteins and EfPiwi is from a freshwater sponge; tags in brackets are library labels; higher = faster piRNA-guided slicing of the target). Settings: auxiliary factor: 500 nM mouse GTSF1.
Description: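 Cleave-'n-Seq: a library of target RNAs (target site embedded in constant flanks, ACAGCATTCCGCGTTAGTGATATCCG... 5' flank; DNA-blocked outside the site) at 0.1 nM was incubated with 1 nM active mouse MILI or MIWI piRISC (synthetic 5'-monophosphorylated piRNA guide) with or without 500 nM mouse GTSF1 at 33 °C for 1 min to 16 h. Uncleaved targets were sequenced and normalised to non-target controls, and the pooled three trials were fitted to a burst-and-steady-state model to give the pre-steady-state cleavage rate (min^-1; k3 is constrained to at most 1e-4). Sequence is the target site only; target names encode pairing extent (gX:gY) and contiguous / 1-mismatch / 2-mismatch / bulge geometry. Fits with R² ≤ 0 are excluded.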

Sequence | pre-steady-state target cleavage rate
UCCUGGAUGUCGAUGCAUAGUAUUUAGUUG [g2:g17:cont:t1G] | 0.0776 ± 0.013
UCCUCCUACAGCUUCCAAAGUAUUUAGUUA | 0.13 ± 0.019
UCCUGGUACAGCUAGCAUAGAAUUUAGUUA | 0.313 ± 0.084
UCCUGGAUGUGCUUGCAUAGUAUUGUAGUUA | 0.0838 ± 0.018
UCCUGCUAGAGCUUGCAUAGUAUUUACUUA | 0.175 ± 0.042
UCCUGGAUGAGCAUGCAUAGUAUUUACAAA | 0.0679 ± 0.018
UCCUGCUACAGCUUGCAAAGUAAUUAGUUA | 0.124 ± 0.018
UCCUGGUACAGCUUGCAAGUAUUUAGUUA | 0.113 ± 0.014
UCCUGCUACAGCAUGCAUAGUAUUAAGUUA | 0.331 ± 0.043
UCCUCCUACAGCUUGCAUAGUAAUUUGUUA | 0.111 ± 0.021
UCCUGGAUGUGCUUGGAUAGUAUUUAGUUA | 0.115 ± 0.013
UCCUGGAUGUCCUUGCAUAGUUAUUUAGUUA | 0.0103 ± 0.0056
UCCUCGUACAGCUUGCAUAGUUUUUAGUUA | 0.0651 ± 0.008
UCCUGGAUCAGCUUGCAUAGUAAAAAGAAA | 0.0472 ± 0.015
UCCUCCUACAGCUUGCAUACUUUUUAGUUA | 0.00693 ± 0.0043
UCCUGCUACAGCUUGCUUACUAUUUAGUUA | 0.114 ± 0.016
UCCUGGAAAAGCUUGCAUAGUAUUUAGUUA | 0.249 ± 0.019
UCCUGGAUCAGCUUGCAUAGUUUUUUGUUA | 0.0453 ± 0.011
UCCUGGUACAGCUUGCAUUGUAUUAAGUUA | 0.0503 ± 0.011
UCCUGCUACUGCAUGCAUAGUAUUUAGUUA | 0.282 ± 0.025
UCCUGGAUGAGAUUGCAUAGUAUUUAGUUA | 0.153 ± 0.014
UCCUGGUACAGCUUGCAAAGUAAUUAGUUA | 0.207 ± 0.03

Same assay, conditions: auxiliary factor: none (no GTSF1)

Sequence | pre-steady-state target cleavage rate
UCCUGGAUGUCGAUGCAUAGUAUUUAGUUG [g2:g17:cont:t1G] | 0.00604 ± 0.0026
UCCUCCUACAGCUUCCAAAGUAUUUAGUUA | 0.0037 ± 0.0022
UCCUGGAUGUGCUUGCAUAGUAUUGUAGUUA | 0.0048 ± 0.0032
UCCUGCUAGAGCUUGCAUAGUAUUUACUUA | 0.00284 ± 0.0026
UCCUGCUACAGCUUGCAAAGUAAUUAGUUA | 0.00266 ± 0.0025
UCCUGGAUGUCGAACGAUAGUUAUUUAGUUA | < 0.0001
UCCUGGUACAGCUUGCAAGUAUUUAGUUA | 0.00636 ± 0.0022
UCCUGCUACAGCAUGCAUAGUAUUAAGUUA | 0.00346 ± 0.0032
UCCUCCUACAGCUUGCAUAGUAAUUUGUUA | 0.00269 ± 0.0026
UCCUGGAUGUGCUUGGAUAGUAUUUAGUUA | 0.00702 ± 0.0024
UCCUGGAUGUCCUUGCAUAGUUAUUUAGUUA | 0.00393 ± 0.0027
UCCUCGUACAGCUUGCAUAGUUUUUAGUUA | 0.00493 ± 0.0018
UCCUGCUACAGCUUGCUUACUAUUUAGUUA | 0.00371 ± 0.0023
UCCUGGAAAAGCUUGCAUAGUAUUUAGUUA | 0.00809 ± 0.0029
UCCUGGAUCAGCUUGCAUAGUUUUUUGUUA | 0.00417 ± 0.0027
UCCUGCUACUGCAUGCAUAGUAUUUAGUUA | 0.00943 ± 0.0022
UCCUGGAUGAGAUUGCAUAGUAUUUAGUUA | 0.011 ± 0.0024
UCCUGGUACAGCUUGCAAAGUAAUUAGUUA | 0.00414 ± 0.0027
